# Screening data as filed in PubChem BioAssay.
# Pf growth 48h – inhibits P. falciparum growth in the first generation, 48 h | P. falciparum luciferase growth in erythrocytes, 48 h | Potency, µM (highest dose often 28.7 µM), for the others: top-dose activity change, negative = inhibition, actives largely listed as inhibitors | hit rate 5.9% among 310,000 | AID 504832; note: potency is the fitted concentration of half-maximal effect; % is set by controls: 0 for no effect and ±100 for the full control effect
#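 Luciferase-expressing P. falciparum in infected erythrocytes (2% hematocrit, 0.1% parasitemia final) in RPMI 1640/0.5% Albumax were exposed to compound for 48 hours at 37 C, 5% CO2; growth read as luminescence.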
# Sm TGR block – blocks Schistosoma mansoni thioredoxin glutathione reductase; Potency, µM (top dose mostly 114 µM), for the others: top-dose activity change, negative = inhibition, hits mostly inhibitors; Q962Y6; hit rate 3% among 360,000; purified TGR, DTNB reduction, TNB absorbance 405 nm; AID 485364; note: potency is the fitted concentration of half-maximal effect; % is set by controls: 0 for no effect and ±100 for the full control effect; nearly all actives have a fitted effect of over 60% in size
#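 First, TGR (20 nM dispensed) and NADPH were mixed with compound. Second, a 15 min room-temperature incubation followed. Third, further NADPH and then DTNB were added to start the reaction. Finally, TNB absorbance was monitored kinetically.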
# Pf growth 96h – inhibits malaria parasite growth, 96 h; P. falciparum luciferase reporter growth, 96 h; Potency, µM (series often up to 28.7 µM), inactives show top-dose activity change, negative = inhibition, actives largely listed as inhibitors; hit rate 6.9% among 320,000; AID 504834; note: potency is the fitted concentration of half-maximal effect; % is set by controls: 0 for no effect and ±100 for the full control effect
#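 Compounds incubated with erythrocytes infected by luciferase-expressing P. falciparum (2% hematocrit, 0.05% parasitemia final) for 96 hours, 37 C in 5% CO2. Growth inhibition scored as decreased luciferase luminescence.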
# CHX counter – affects cycloheximide protein synthesis inhibition readout, counter-screen. AID 2314. cell reporter, cycloheximide protein synthesis inhibition counterscreen. hit rate 12% among 300,000. max response, %; in the data active = max response mostly above about 13%, no sharp cut-off; inactive = mostly below about 14%; note: read at 38.3 µM for the half of the compounds with a filed dose; 0% is about no effect
# NS1 inh – inhibitors of influenza NS1 protein function; Potency, µM (series often up to 46.1 µM), for the others: at the highest dose activity, positive = more growth; hit rate 0.4% among 270,000; AID 2326; calls by dose curve; note: potency is the fitted concentration of half-maximal effect; actives are rising curves; nearly all actives have a fitted effect of over 50% in size
#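 Growth recovery, yeast-based: influenza A NS1 expressed in S. cerevisiae causes slow growth, and suppressors are detected by OD600. The parent strain without NS1 is used as positive control.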
# Shiga inhibitor – Shiga toxin inhibition; Vero cells, Shiga toxin protein synthesis inhibition reporter; inhibition, % at 38.7 µM; hit rate 9.2% among 290,000; AID 2315; in the data active = inhibition mostly above about 28%, no sharp cut-off; inactive = mostly below about 43%; note: 0% is about no effect
# An asterisk follows results filed as active; ? = inconclusive; / = no result shown; [ ] = dose if it differs, or a comment. An excerpt weighted towards active compounds, which were near 21% of everything screened. Unless noted, calls come from the whole dose curve; as a rule, active = well fitted curve in the direction sought with a large enough effect; inconclusive = small, poorly fitted or top-dose-only effect, or another doubt; inactive = no such curve, though single readings can be large; an effect the other way counts as inactive or inconclusive.
SMILES,Pf growth 48h,Sm TGR block,Pf growth 96h,CHX counter,NS1 inh,Shiga inhibitor
CN1CC(=O)N2Cc3[nH]c4ccccc4c3C[C@H]2C1=O,11.3%,29.2%,-1.4%,-4.0,0.5%,23.6
NS(=O)(=O)c1ccc(CCNS(=O)(=O)c2ccc3c(c2)NC(=O)CO3)cc1,24.2%,-2.2%,-1.7%,-7.3,5.9%,-6.8
O=C1C=C(c2ccc(Cl)cc2)OC2(CCCC2)O1,?,-20.9%,13.1µM*,-1.4,-22.3%,44.0
Cc1ccc(NC(=O)C(=O)c2c(-c3ccccc3)cc3ccccn23)cc1S(=O)(=O)N1CCOCC1,9.28µM*,6.6%,/,-3.7,?,14.2
Cc1sc2nc(CN3CCCC3)nc(N3CCN(S(=O)(=O)c4cccs4)CC3)c2c1C,?,4.0%,?,-11.0,9.6%,-20.7
O=C1CCCCN1CCC(=O)N1CCCC(N2CCN(c3ccccc3)CC2)C1 (stereo not drawn),2.4%,3.3%,43.9%,-0.9,-11.9%,-5.7
CCN(Cc1ccccc1)C(=O)Cn1cnc2c1c(=O)n(C)c(=O)n2C,13.5%,13.1%,-7.1%,1.0,4.3%,-7.1
CCCCCC(=O)NC(=S)Nc1ccc(N2CCOCC2)cc1,-20.1%,-16.6%,3.6%,11.6,10.0%,-8.3
Cc1ccc(NC(=O)/C=C/c2cccc(C(F)(F)F)c2)cc1,-11.5%,-6.7%,2.3%,13.1,-3.5%,-8.5
O=C(c1cc(-c2cccnc2)nc2ccccc12)N1CCN(S(=O)(=O)c2cccs2)CC1,11.7µM*,-4.9%,13.1µM*,/,/,/
Cc1ccc2nc(-c3ccc(NC(=O)CSc4nc(N)cc(=O)[nH]4)cc3)sc2c1,147.6%,12.7%,327.4%,30.3*,?,94.0*
CCOc1ccc(N2C(=O)CC(NCC#N)C2=O)cc1 (stereo not drawn),?,2.82µM*,-18.1%,-2.6,-65.5%,4.2
Cc1ccc(-n2nc3c(=O)n(CCCC(=O)NC(C)c4ccccc4)nc(C)c3c2C)cc1 (stereo not drawn),/,0.1%,/,/,/,/
NC(=O)c1nsc(C(=O)N(Cc2cccnc2)C(C(=O)NCc2ccc(F)cc2)c2ccc(F)cc2)c1N (stereo not drawn),?,-11.8%,-20.4%,-4.8,-19.2%,-9.9
CCC(=O)N(CC(=O)Nc1sc(C)c(C)c1C(N)=O)C1CCCC1,-8.8%,0.7%,6.2%,3.0,/,19.9
O=C(CSc1ccccc1C(=O)O)NC12CC3CC(CC(C3)C1)C2,6.3%,-15.5%,10.9%,1.9,4.5%,19.8
COc1ccc(-c2nc(CCNC(=O)c3cc(OC)c(OC)c(OC)c3)cs2)cc1,/,6.8%,/,/,/,/
CC1CCN(C(=O)Cn2ncc3c4ccccc4n(C)c3c2=O)CC1,31.3%,-1.7%,32.9%,0.8,4.3%,21.4
O=C(CSc1nnc(-c2ccccc2Cl)o1)N1CCCC1,102.8%,-3.4%,1.2%,51.4*,14.1%,72.9*
Cc1nn(-c2ccccc2)c(Cl)c1C(=O)NCC(C)c1ccccc1 (stereo not drawn),-21.4%,14.9%,?,43.4*,-19.6%,73.7*
N#C/C(=C\c1ccc[nH]1)C(=O)Nc1ccccc1F,30.0%,-23.4%,-28.6%,33.9*,-18.9%,74.2*
C/C(=C\C(=O)OCCCCCCCCC(=O)O)C[C@@H]1OC[C@H](C[C@@H]2O[C@H]2[C@@H](C)[C@H](C)O)[C@@H](O)[C@H]1O,0.19µM*,/,0.0301µM*,/,/,/
O=C(Nc1ccc(Cl)cc1)Nc1nc(-c2ccccc2O)cs1,1.65µM*,16.7%,?,16.6,7.6%,19.9*
CCOC(=O)C1C2C=CC3(CN(Cc4ccco4)C(=O)C13)O2 (stereo not drawn),-21.4%,31.6µM*,-9.4%[5.75 µM],-1.4,13.5%,16.1
CCCN1CCN(c2ncnc3sc(C(=O)Nc4c(C)cc(C)cc4C)c(C)c23)CC1,/,-1.6%,/,/,/,/
COC(=O)c1cccc(Nc2c(-c3ccc(O)c(OC)c3)nc3nc[nH]n23)c1,/,39.8µM*,/,/,/,/
CCN(C(=O)c1cc2ccccc2oc1=O)c1cccc(C)c1,/,13.3%,?,53.0*,2.9%,77.7*
CCC(C)c1ccc(NC(=S)NCCn2cc(Br)cn2)cc1 (stereo not drawn),?,4.4%,?,-1.2,/,12.9
C[C@@H](NC(=O)C1(c2ccccc2)CCN(C(=O)OC(C)(C)C)CC1)C(=O)N[C@@H](Cc1ccccc1)C(=O)O,?,-2.0%,?,1.7,16.0%,-2.2
CCOc1ccc(NC(=O)Cc2ccc(S(=O)(=O)N3CCOCC3)s2)cc1OCC,26.8%,0.0%,-8.2%,-4.4,-0.4%,-20.8
